Here are results for 8 molecules from PubChem BioAssay (NCATS).

Assay [1] has as its target Lysosomal acid glucosylceramidase (Homo sapiens) (UniProt P04062). Kind of assay: Glucocerebrosidase-p2 (AID 348; in the data active means potency below about 10 µM; further: potency means the concentration at half of the fitted maximal effect). The settings on record: purified GBA, blue fluorogenic substrate, 40 min. A digest of the protocol:
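Compounds titrated from 0.6 nM upwards against 0.2 nM enzyme in pH 5.9 citric acid/KH2PO4, taurocholate, tween-20; blue fluorogenic substrate 80 uM, 40 min room temperature, stopped and read Ex 365/Em 440 for AC50.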

Assay [2] in a line: AP1 Signaling Pathway (AID 357). Further: on the % scale 0 is the no-effect control and ±100 the full control effect. To be noted: ME-180 AP-1-bla reporter, EGF-induced, beta-lactamase ratio, 5 h; at 7.69 µM (top of the series) unless noted. The procedure, abridged: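 Cells are seeded overnight, exposed to compound titrations and an EC50 level of EGF for 5 hours at 37 °C, then loaded with CCF4 dye for 2.5 hours. Beta-lactamase activity under the AP-1 element is read as a blue/green ratio.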

The nature of assay [3]: Stat Signaling Pathway (AID 446).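 Further: ME-180 cervical cancer cells given 40 pM IL-6 alongside compound; SIE-controlled beta-lactamase reporter measured as 460/530 nm FRET emission ratio; on the % scale 0 is the no-effect control and ±100 the full control effect.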 To be noted: ME-180 SIE beta-lactamase reporter, IL-6 stimulated, 5 h; at 7.69 µM (top of the series) unless noted. The procedure, abridged: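 Screening format detects activators and inhibitors alike: ME-180 SIE-bla cells stimulated at 40 pM IL-6 for 5 hrs with compound, then dual-emission beta-lactamase read at 405 nm excitation.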
Assay [4] concerns the target Glucocorticoid receptor (Homo sapiens) (UniProt P04150). Description: GR-EFC Redistribution (AID 451; calls by dose curve; further: potency means the concentration at half of the fitted maximal effect). To be noted: CHO-K1 GR-EFC translocation, beta-gal luminescence, 2 h. The procedure, abridged: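 CHO-K1 cells stably expressing nuclear-localized β-gal enzyme acceptor and GR fused C-terminally to the enzyme donor fragment; ligand-driven nuclear translocation restores β-gal by complementation. Compounds titrated up to 46 uM final, 2 h at 37 °C; luminescence read.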

For assay [5], the target named is Mitogen-activated protein kinase 10 (Mus musculus) (UniProt Q61831). Description: JNK3 AlphaScreen Assay (AID 530).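 Further: kinase came from lysate of stimulated human HepG2 cells; signal reports phosphorylation of biotinylated GST-cJun 1-79 at Ser73 with 10 µM ATP; on the % scale 0 is the no-effect control and ±100 the full control effect.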 To be noted: JNK3 lysate, c-Jun phosphorylation; series mostly up to 57.1 µM. A digest of the protocol:
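JNK3 came from HepG2 lysates pre-activated with IL-1beta and TNF-alpha and phosphorylated biotinylated GST-cJun (1-79) at 10 uM ATP, pH 7.6, room temperature. Compounds were titrated. AlphaScreen signal used anti-phospho-cJun (Ser73) antibody.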

Assay [6] concerns the target 3',5'-cyclic-AMP phosphodiesterase 4B (Homo sapiens) (UniProt Q07343). Description: qHTS Assay for Inhibitors of PDE-IV (AID 607; active means well fitted activation curve with a large enough effect in the main read-out, with a control signal flat, not every such curve was filed as active; further: % of control where 0% means no effect). To be noted: HEK293 ACTOne CNG channel cells, membrane potential fluorescence; series mostly up to 22.9 µM. A digest of the protocol: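 The readout is membrane depolarisation from a cAMP-sensing CNG channel, detected with a potential dye at ex 535/em 590. Cells were HEK293-derived (endogenous PDE-IV) at 1000 cells/well, titrated up to 22.9 uM final.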
(qHTS replaces the single test concentration by a dilution series.)

A short description of assay [7]: qHTS Assay for Lipid Storage Modulators (AID 1519; calls by dose curve). The settings on record: Drosophila S3 cells, BODIPY lipid droplet/cell ratio, laser cytometry, cells loaded with oleic acid; for activity change, negative = inhibition: at 57.5 µM (top of the series). The procedure, abridged:
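Cells seeded at 5,000 per well were treated with compounds over a concentration series and loaded with oleic acid (400 uM, as added). Lipid droplet fluorescence (488 nm excitation, 500-530 nm channel) was read by laser-scanning cytometry and normalized to 20 uM Triacsin C.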

Assay [8] can be described thus: Primary qHTS for small molecule stabilizers of the endoplasmic reticulum resident proteome: Secreted ER Calcium Modulated Protein (SERCaMP) assay (AID 1508630; active means well fitted inhibition curve with a large enough effect; further: on the % scale 0 is the no-effect control and ±100 the full control effect). To be noted: SH-SY5Y GLuc-SERCaMP (Gaussia luciferase released on ER calcium loss) secretion, thapsigargin, luminescence; series mostly up to 38.4 µM. The procedure, abridged:
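GLuc-SERCaMP-expressing SH-SY5Y cells, pretreated 16 h with compound, are challenged with thapsigargin to empty ER calcium stores; after 4 h, coelenterazine is added directly to the medium and luminescence is imaged.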

Assay [9] is described as follows: NFAT Signaling Pathway (AID 444). The settings on record: Jurkat NFAT-bla M1, carbachol, beta-lactamase ratio, 5 h; at 7.69 µM (top of the series) unless noted. The procedure, abridged:
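Jurkat cells carrying an NFAT-driven β-lactamase reporter and co-transfected muscarinic M1 receptor were treated with compound plus carbachol (1 uM final, an EC50 level) for 5 h at 37 °C. CCF4 loading followed for 1 h at RT; 460/530 nm ratio gave %activity.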

The mark [10] stands for this setting: measured here: cell count channel max response.
Setting [11] is: measured here: lipid channel max response.

Results filed as inconclusive are left out. Active and inactive are the calls of the source. Unless noted, the call rests on the fitted dose curve; in most records, active means well fitted curve in either direction with a large enough effect (not every such curve was filed as active); inconclusive means small, poorly fitted or top-dose-only effect, or another doubt; inactive means flat fitted curve, though single readings scatter.

Lysosomal acid glucosylceramidase (Homo sapiens), sequence (P04062 whole entry, looked up): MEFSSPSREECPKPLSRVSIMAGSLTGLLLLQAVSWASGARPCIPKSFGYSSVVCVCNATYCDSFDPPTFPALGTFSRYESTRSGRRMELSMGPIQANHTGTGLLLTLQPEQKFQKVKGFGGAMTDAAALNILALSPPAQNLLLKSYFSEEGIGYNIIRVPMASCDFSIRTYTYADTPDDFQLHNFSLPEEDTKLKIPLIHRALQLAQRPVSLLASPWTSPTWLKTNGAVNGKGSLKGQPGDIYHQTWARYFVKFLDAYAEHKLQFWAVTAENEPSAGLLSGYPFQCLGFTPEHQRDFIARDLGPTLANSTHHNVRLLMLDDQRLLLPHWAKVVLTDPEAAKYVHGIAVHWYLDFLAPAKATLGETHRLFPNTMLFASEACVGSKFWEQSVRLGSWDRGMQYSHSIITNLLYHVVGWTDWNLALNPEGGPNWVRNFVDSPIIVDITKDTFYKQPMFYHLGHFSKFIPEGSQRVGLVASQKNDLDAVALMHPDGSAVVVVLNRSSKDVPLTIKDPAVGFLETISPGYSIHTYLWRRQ
Glucocorticoid receptor (Homo sapiens), sequence (P04150 whole entry, looked up, the tested form may be a part): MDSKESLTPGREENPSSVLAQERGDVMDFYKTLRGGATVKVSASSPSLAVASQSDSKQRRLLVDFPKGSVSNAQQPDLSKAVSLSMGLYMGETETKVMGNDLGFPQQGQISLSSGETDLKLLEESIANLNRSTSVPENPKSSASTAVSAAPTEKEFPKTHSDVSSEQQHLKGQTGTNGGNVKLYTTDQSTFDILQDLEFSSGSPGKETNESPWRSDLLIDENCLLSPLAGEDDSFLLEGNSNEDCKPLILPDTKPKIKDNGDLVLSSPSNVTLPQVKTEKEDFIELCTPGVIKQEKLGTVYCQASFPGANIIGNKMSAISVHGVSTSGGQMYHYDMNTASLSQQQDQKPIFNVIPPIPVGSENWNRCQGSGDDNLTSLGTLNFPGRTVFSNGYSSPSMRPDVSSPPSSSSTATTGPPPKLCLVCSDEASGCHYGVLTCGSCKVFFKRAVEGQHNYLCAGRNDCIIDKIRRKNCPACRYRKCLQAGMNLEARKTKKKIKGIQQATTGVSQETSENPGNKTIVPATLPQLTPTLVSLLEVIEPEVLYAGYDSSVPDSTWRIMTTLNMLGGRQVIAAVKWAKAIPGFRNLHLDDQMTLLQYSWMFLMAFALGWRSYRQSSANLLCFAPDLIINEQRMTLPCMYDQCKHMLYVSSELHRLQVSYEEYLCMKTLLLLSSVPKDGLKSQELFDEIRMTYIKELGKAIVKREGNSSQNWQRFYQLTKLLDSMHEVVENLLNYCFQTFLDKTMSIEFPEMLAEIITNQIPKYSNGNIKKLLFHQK
3',5'-cyclic-AMP phosphodiesterase 4B (Homo sapiens), sequence (Q07343 whole entry, looked up): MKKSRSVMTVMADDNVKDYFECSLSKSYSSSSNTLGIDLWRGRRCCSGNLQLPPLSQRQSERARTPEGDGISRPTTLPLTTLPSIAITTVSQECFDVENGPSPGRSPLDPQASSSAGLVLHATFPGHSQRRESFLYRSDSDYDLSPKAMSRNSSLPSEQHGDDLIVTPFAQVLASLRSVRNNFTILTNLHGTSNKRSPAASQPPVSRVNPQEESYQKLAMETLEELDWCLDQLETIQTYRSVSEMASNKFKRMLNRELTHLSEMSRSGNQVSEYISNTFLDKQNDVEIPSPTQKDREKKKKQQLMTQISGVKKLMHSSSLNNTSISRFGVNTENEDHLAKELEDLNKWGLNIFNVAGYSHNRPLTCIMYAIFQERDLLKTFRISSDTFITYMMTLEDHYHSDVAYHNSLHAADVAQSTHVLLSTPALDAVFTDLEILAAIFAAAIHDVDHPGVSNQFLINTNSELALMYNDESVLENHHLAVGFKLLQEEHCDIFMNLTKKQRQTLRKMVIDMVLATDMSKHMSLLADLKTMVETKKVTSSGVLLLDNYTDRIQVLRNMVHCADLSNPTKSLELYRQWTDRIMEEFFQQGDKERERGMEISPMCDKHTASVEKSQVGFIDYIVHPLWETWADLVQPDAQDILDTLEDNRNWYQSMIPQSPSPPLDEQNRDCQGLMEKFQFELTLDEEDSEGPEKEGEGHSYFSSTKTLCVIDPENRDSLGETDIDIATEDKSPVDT

As for `CC(=O)N1CCC2(CCCN(Cc3ccc(C#N)cc3)C2)CC1`, the Potency was > 11.4 µM (inactive) in assay [1] and > 46 µM (inactive) in assay [4]. The values for the activity change, negative = inhibition in assay [2] and in assay [7] were 1.53% (inactive) and 4.86% (inactive), respectively. Also, in [3], the activity, negative = inhibition was 6.73% (inactive). For the same molecule, the Potency result in assay [5] and in [6] was “inactive” each time. The max response in [7] (setting [10]) was found to be 10.3%; in assay [7] (setting [11]), 18.3%. Besides, the outcome in assay [8] was inactive.
In the case of `O=C(c1cnccn1)N1CCC2(CC1)CCN(c1ccncc1)CC2`, the Potency in [1] was > 11.4 µM (inactive); in assay [4], > 46 µM (inactive). Besides, the activity change, negative = inhibition in [2] is 15.7% (inactive); in assay [7] it was 2.66% (inactive). Further, the activity, negative = inhibition in [3] was 2.83% (inactive). The Potency result in [5] and in [6] was “inactive” in each case. Besides, the max response in assay [7] (setting [10]) is 3.08%; in assay [7] (setting [11]) it was 8.09%. For the same molecule, the outcome in assay [8] was inactive.
`CS(=O)(=O)N1CCC2(CCCN(Cc3ccccc3)C2)CC1`: the figures for the Potency in assay [1] and in assay [4] were > 11.4 µM (inactive) and > 46 µM (inactive), respectively. Moreover, the activity change, negative = inhibition in assay [2] is -13.8% (inactive); in assay [7], 0.839% (inactive). For the same molecule, in assay [3], the activity, negative = inhibition was -2.17% (inactive). Further, the Potency result in assay [5] and in assay [6] was “inactive” in each case. The max response in assay [7] (setting [10]) worked out at 10.5%; in assay [7] (setting [11]) it was 13.7%. The result in assay [8] was inactive.
In the case of `O=C(c1ccncc1)N1CCC2(CCCN(Cc3nccs3)C2)CC1`, the Potency is > 11.4 µM (inactive) in assay [1] and > 46 µM (inactive) in assay [4]. The activity change, negative = inhibition in assay [2] is -14.3% (inactive); in assay [7], 6% (inactive). The activity, negative = inhibition in [3] is 7.31% (inactive). For the same molecule, the Potency result in assay [5] and in assay [6] was “inactive” each time. For the same molecule, the max response worked out at 2.79% in assay [7] (setting [10]) and 11.6% in assay [7] (setting [11]). In addition, the result in [8] was inactive.
As for `N#Cc1cccc(NC(=O)N2CC3(CCN(C(=O)c4ccco4)CC3)C2)c1`, the values for the Potency in [1] and in assay [4] were > 11.4 µM (inactive) and > 46 µM (inactive), respectively. Besides, the figures for the activity change, negative = inhibition in assay [2] and in [7] were -10.9% (inactive) and 4.67% (inactive), respectively. The activity, negative = inhibition in [3] was 19.7% (inactive). In addition, the Potency result in [5] and in assay [6] was “inactive” in each case. In addition, the values for the max response in [7] (setting [10]) and in assay [7] (setting [11]) were 3.49% and 11.7%, respectively. For the same molecule, the result in assay [8] was inactive.
Turning to `CS(=O)(=O)N1CCC2(CCCN(Cc3ccc(C#N)cc3)C2)CC1`, the Potency is > 11.4 µM (inactive) in assay [1] and > 46 µM (inactive) in [4]. Besides, the activity change, negative = inhibition was -16.1% (inactive) in [2] and 1.06% (inactive) in [7]. In addition, the activity, negative = inhibition in assay [3] was -15% (inactive). Further, the Potency entry in [5] and in [6] was “inactive” throughout. Moreover, the max response is -8.06% in [7] (setting [10]) and -6.26% in assay [7] (setting [11]). Besides, in [8], the result was inactive.
Regarding `COc1ccc(C(=O)N2CCC3(CC2)CN(c2ccc(-c4ccccc4)cc2)C3)cc1`, the Potency was > 11.4 µM (inactive) in assay [1] and > 46 µM (inactive) in [4]. Further, the activity change, negative = inhibition is -5.62% (inactive) in assay [2], -9.07% (inactive) in assay [9] and -3.67% (inactive) in [7]. Also, the Potency result in assay [5] and in assay [6] was “inactive” each time. The results for the max response in [7] (setting [10]) and in [7] (setting [11]) were 9.2% and 7.61%, respectively. In addition, in assay [8], the result was inactive.
In the case of `O=C(c1ccncc1)N1CCC2(CCCN(c3ccccn3)C2)CC1`, the Potency in assay [1] was > 11.4 µM (inactive); in [4], > 46 µM (inactive). In addition, the activity change, negative = inhibition in assay [2] was -11.7% (inactive); in assay [7], 7.75% (inactive). Further, the activity, negative = inhibition in [3] is 4.12% (inactive). Further, the Potency entry in [5] and in [6] was “inactive” each time. Also, the values for the max response in assay [7] (setting [10]) and in assay [7] (setting [11]) were 10.2% and 19.9%, respectively. In addition, the outcome in assay [8] was inactive.
